Screen size: about 330,000 compounds; about 40 (0.01%) were called active. Calls come from the whole dose curve; as a rule, active = well fitted inhibition curve with a large enough effect; inconclusive = small, poorly fitted or top-dose-only effect, or effect the other way; inactive = flat fitted curve, though single readings scatter. What follows is part of a selection rich in actives, with near analogues and random picks from the rest. Entries that show only a call come without a potency.
Biological target: Ubiquitin carboxyl-terminal hydrolase 2 (Homo sapiens) (UniProt O75604)
Assay: qHTS Assay for Inhibitors of Ubiquitin-specific Protease USP2a Using CHOP2 as the Reporter
Conditions: USP2 core, Ub-CHOP2 coupled fluorogenic reporter, 485/531; series mostly up to 38.3 µM
Summary of the method: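 USP2 core (10nM final) preincubated 30min RT with compound in 20mM Tris-HCl pH 8.0, 2mM CaCl2, 2mM beta-mercaptoethanol, 0.05% CHAPS; 25nM Ub-CHOP2 plus 25nM reporter substrate added, fluorescence (Ex485/Em531) read after 60min.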
Potency is the fitted concentration of half-maximal effect.

Sequence of Ubiquitin carboxyl-terminal hydrolase 2 (Homo sapiens) (O75604 whole entry, looked up): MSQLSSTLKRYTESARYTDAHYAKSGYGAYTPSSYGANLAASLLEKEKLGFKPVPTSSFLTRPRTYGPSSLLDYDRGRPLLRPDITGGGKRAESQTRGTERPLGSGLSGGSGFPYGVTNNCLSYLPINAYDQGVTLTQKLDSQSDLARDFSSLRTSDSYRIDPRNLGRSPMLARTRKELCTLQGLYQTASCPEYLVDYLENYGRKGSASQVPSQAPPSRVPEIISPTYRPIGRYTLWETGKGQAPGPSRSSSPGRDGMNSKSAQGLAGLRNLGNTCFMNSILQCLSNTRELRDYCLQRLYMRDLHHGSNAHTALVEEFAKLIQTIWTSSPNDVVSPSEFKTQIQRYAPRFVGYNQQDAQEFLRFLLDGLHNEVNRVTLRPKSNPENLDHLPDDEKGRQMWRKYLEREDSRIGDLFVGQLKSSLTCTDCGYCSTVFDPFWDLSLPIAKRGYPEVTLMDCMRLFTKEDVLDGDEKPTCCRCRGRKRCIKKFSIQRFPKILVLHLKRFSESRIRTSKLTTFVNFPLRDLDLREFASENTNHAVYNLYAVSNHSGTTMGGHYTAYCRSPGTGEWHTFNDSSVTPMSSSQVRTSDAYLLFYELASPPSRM

Row | Compound | activity change, negative = inhibition | Potency
1 | CC(C)Cc1nn2c(=O)cc(O)nc2s1 | inactive | 
2 | Cc1ccc(NC(=O)CCC(=O)c2ccc(Br)cc2)cc1 | inactive | 
3 | CCCC(C)C(=O)NCc1ccncc1 (stereo not drawn) | inactive | 
4 | CCNC(=O)c1sccc1-n1cccc1 | inactive | 
5 | CCN(CC(=O)Nc1ccc(NC(C)=O)cc1)C(=O)C1CC(=O)N(Cc2ccc(C)cc2)C1 (stereo not drawn) | inactive | 
6 | CCC(C)n1c(-c2cc(OC)c(OC)c(OC)c2)nc2nc3ccccc3nc21 (stereo not drawn) | inactive | 
7 | CCN(CC)C(=O)CSc1nnc(-c2ccc(S(=O)(=O)NCc3ccccc3Cl)cc2)o1 | inactive | 
8 | COC(=O)c1cccc([N+](=O)[O-])c1CS(=O)(=O)c1ccc(C)cc1 | inactive | 
9 | CCNC(=S)N(CCN(CC)CC)Cc1cc2cc3c(cc2[nH]c1=O)OCO3 | inactive | 
10 | COc1ccc(/C=C/C(=O)c2ccc(NS(=O)(=O)c3ccc(C)cc3)cc2)cc1O | inactive | 
11 | C#CCOCCOCCOCCNc1nc(N2CCN(C(=O)CCCCCCCCCCNC(=O)[C@H]([C@@H](C)CC)n3cc(CCCCN=C(N)N)nn3)CC2)nc(N2CCN(C(=O)CCCCCCCCCCNC(=O)[C@H](CO)n3cc(CCCSC)nn3)CC2)n1 |  | 6.31 µM (active)
12 | O=[N+]([O-])C(=c1ccc2c(c1)N1C3=C(CCCC3)CC3CCCCC31N=2)[N+](=O)[O-] (stereo not drawn) | inactive | 
13 | C=CCN(c1ccc(C(N)=O)cc1)S(C)(=O)=O | inactive | 
14 | CCOC(=O)N1CCN(S(=O)(=O)c2ccc3c(c2)C(C)C(=O)N3)CC1 (stereo not drawn) | inactive | 
15 | CC1CCc2c(nc3ncnn3c2Nc2ccc(OC(F)(F)F)cc2)C1 (stereo not drawn) | inactive | 
16 | COc1ccc2c(c1OC)C(=O)c1ccccc1C2=O | inactive | 
17 | C#CCOCCOCCOCCNc1nc(N2CCN(C(=O)CCCCCCCCCCNC(=O)[C@H](CCCCN)n3cc(C)nn3)CC2)nc(N2CCN(C(=O)CCCCCCCCCCNC(=O)[C@H](CO)n3cc(CCCSC)nn3)CC2)n1 | inactive | 
18 | O=c1c2ccccc2[nH]c(=S)n1CCN1CCC(=C(c2ccc(F)cc2)c2ccc(F)cc2)CC1 | inactive | 
19 | O=C(O)c1cc2c(cc1NC(=O)c1c(F)cccc1Cl)OCCCO2 | inactive | 
20 | CN(C)/C=C(/C(=O)c1ccc(Cl)cc1)S(=O)(=O)c1ccccc1 | inactive | 
21 | COc1cc2c(C(=O)N3CCN(C)CC3)c(CSc3ccccc3)n(C)c2cc1Br | inactive | 
22 | CCOC(=O)C(CC)/C(C)=N\NC(=O)c1cccc(C)c1 (stereo not drawn) | inactive | 
23 | CC1CCN(C(=O)c2ccc(S(=O)(=O)Cc3cc(F)ccc3F)c([N+](=O)[O-])c2)CC1 | inactive | 
24 | CC(C)N1C(=O)N(c2ccccc2)C(C)(O)CC1(C)C (stereo not drawn) | inactive | 
25 | CC(c1ccco1)N(C(=O)Nc1ccccc1)C1CCCCC1 (stereo not drawn) | inactive | 
26 | Cn1c(SCC(=O)Nc2nccs2)nnc1-c1cccnc1 | inactive | 

Row | Compound | activity change, negative = inhibition | Potency
27 | N#CCC(=O)Nc1ccc(C(=O)OCC(=O)Nc2sc3c(c2C#N)CCCC3)cc1 | inactive | 
28 | COc1ccc(OC)c(-c2c(=O)n(OCc3ccccc3Br)c3ccccc3[n+]2[O-])c1 | inactive | 
29 | COc1cccc(CNS(=O)(=O)c2csc(C(N)=O)c2)c1 | inactive | 
30 | COc1ccc(C2COC(=O)C2=N)c(NC(=O)c2ccccc2)c1 (stereo not drawn) | inactive | 
31 | CSc1nc(-c2ccco2)nn1C(=O)c1ccccc1Cl | inactive | 
32 | CC(C)(C)NC(=O)CSC(=Nc1ccccc1F)NC#N | inactive | 
33 | Cc1c(-c2nn(C)c(=O)c3ccccc23)oc2ccc(F)cc2c1=O | inactive | 
34 | CS(=O)(=O)c1ccc(-c2nnn(CC(=O)Nc3ccc4c(c3)OCCO4)n2)cc1 | inactive | 
35 | CC(C)(C)[Si](OCC[C@@H]1C[C@@]1(C)[C@@H](NP(=O)(c1ccccc1)c1ccccc1)c1ccccc1)(c1ccccc1)c1ccccc1 | inactive | 
36 | COc1ccccc1/C=C/C(=O)OCC(=O)NC1CCCCCC1 | inactive | 
37 | COc1ccc(Cl)cc1N(CC(=O)N1CCCCC1)S(C)(=O)=O | inactive | 
38 | Cc1nc(NC2=NC(C(=O)Nc3ccc(Cl)cc3)CC(=O)N2)nc2ccccc12 (stereo not drawn) | inactive | 
39 | O=C(Cc1csc(Nc2nc(=S)[nH]c3ccccc23)n1)NCCCN1CCN(c2cccc(Cl)c2)CC1 | inactive | 
40 | COc1ccc(C(=O)NCC2CCCCC2)cc1S(=O)(=O)N1CCCC1 | inactive | 
41 | Cc1csc(Nc2ccc(Cl)cc2)[n+]1-c1ccc(Cl)cc1 | inactive | 
42 | Cc1ccc(S(=O)(=O)Nc2nc(N)n(-c3ccccc3)n2)cc1 | inactive | 
43 | Cc1c(C=O)c2ccccn2c1C(=O)c1ccncc1 | inactive | 
44 | COc1ccc(NC(=O)CN2C(=O)C(c3ccccc3)=NC23CCCCCC3)cc1OC | inactive | 
45 | O=C(c1cccs1)n1nc(NCc2ccccc2)nc1NCc1ccccc1 | inactive | 
46 | COC(=O)c1ccc(COc2ccc(/C=C/C(=O)c3ccc(OC)c(CSCC(=O)O)c3)cc2OC)cc1 |  | 10 µM (active)
47 | Cc1cccc(N2CCN(Cc3nc(C4CC4)no3)CC2)n1 | inactive | 
48 | CC(C)c1ccc(-c2noc(C3CCCN(S(C)(=O)=O)C3)n2)cc1 (stereo not drawn) | inactive | 
49 | O=C(Oc1ccc([N+](=O)[O-])cc1)c1ccc(Cl)c(S(=O)(=O)N2CCCCC2)c1 | inactive | 
50 | COc1cc(C)c(S(=O)(=O)N2CCOCC2)c(C)c1C | inactive | 
51 | Cc1ccc(C(=O)N/C(=C/c2ccco2)C(=O)NCCc2c[nH]c3ccccc23)cc1C | inactive | 
52 | CCOc1ccc(NS(=O)(=O)c2ccc(C(=O)NC3CCN(Cc4ccccc4)CC3)cc2)cc1 | inactive | 

Row | Compound | activity change, negative = inhibition | Potency
53 | O=C(CN1CCOCC1)N1CCCc2c1c(=O)oc1ccc(OCc3ccccc3)cc21 | inactive | 
54 | O=C(CCc1nnc(Cc2ccc3c(c2)OCO3)o1)NCCc1ccccc1Cl | inactive | 
55 | CCOC(=O)C1(CCOc2ccccc2)CCN(Cc2ccc(C#CCCO)cc2)CC1 | inactive | 
56 | COC(=O)c1ccc(OC(=O)c2nn(C)cc2Cl)c(OC)c1 | inactive | 
57 | CCC(C)N1CC(=O)N2Cc3[nH]c4ccccc4c3C[C@H]2C1=O (stereo partly drawn) | inactive | 
58 | CN(C(=O)CCn1c(=S)oc2ccccc21)C1CCCCC1 | inactive | 
59 | CCCOc1ccc(C(=O)C(CCC(CNCC)C(=O)c2ccc(OCCC)cc2)CNCC)cc1 (stereo not drawn) | inactive | 
60 | COC(c1ccccc1)(c1ccccc1)C(Oc1nc(C)cc(C)n1)C(=O)O (stereo not drawn) | inactive | 
61 | Cc1ccc(-n2nc(C)c(C(=O)O)c2-n2cccc2)cc1 | inactive | 
62 | CC(C)NC(=O)C(=O)NCCCOC(C)C | inactive | 
63 | CC(C)(C)C(=O)NC1CC2CCCC(C1)N2C(=O)Nc1ccccc1F (stereo not drawn) | inactive | 
64 | CCn1c(SC(C)C(=O)Nc2ccc(N3CCOCC3)cc2)nnc1-c1ccco1 (stereo not drawn) | inactive | 
65 | CC(=O)c1ccc(NC(=O)C2CCCN2S(=O)(=O)c2cccs2)cc1 (stereo not drawn) | inactive | 
66 | CCCCN(Cc1ccccc1)C(=O)C1CCN(Cc2sccc2C)CC1 | inactive | 
67 | Cc1nc2nc(COc3ccccc3)[nH]n2c(=O)c1C | inactive | 
68 | O=[N+]([O-])c1cc([N+](=O)[O-])c2cccnc2c1O | inactive | 
69 | O=S(=O)(NC1CCN(S(=O)(=O)c2ccc3c(c2)OCCO3)CC1)c1c(F)cccc1F | inactive | 
70 | Cc1cc(NC(=O)CN2CCCCC2C)nc2c1c(=O)oc1ccccc12 (stereo not drawn) | inactive | 
71 | CC(C)(C)n1ncc2c(=O)n(Cc3ccc(Cl)cc3)cnc21 | inactive | 
72 | CC(=O)c1c(OCC(=O)N(C)C2CCCCC2)ccc2c(C)cc(=O)oc12 | inactive | 
73 | O=C(Nc1cc(N2CCOCC2)ncn1)NC1(C(F)(F)F)Oc2ccc(Cl)cc2O1 (stereo not drawn) | inactive | 
74 | O=C(CC1SC(=Nc2ccccc2)N(Cc2ccccn2)C1=O)Nc1cccc(Cl)c1 (stereo not drawn) | inactive | 
75 | Cn1c(CC(=O)NNC(=O)c2ccccc2F)nc2ccccc21 | inactive | 
76 | Cc1ccc(N(Cc2cc(=O)[nH]c3ccccc23)C(=O)CCl)cc1 | inactive | 
77 | Cc1cc(-c2n[nH]c(=S)n2/N=C/C(Br)=C/c2ccccc2)n[nH]1 | inactive | 
78 | Cc1cc(C)c(NC(=O)CSc2nc3ccncc3[nH]2)c(C)c1 | inactive | 

— PubChem BioAssay AID463254 (National Center for Advancing Translational Sciences (NCATS), 2010)
